Experimental data taken from PubChem BioAssay (Tox21).
Where “and” joins values, the source holds several entries; their conditions need not be identical. Equal entries are not always repeated. Results filed as inconclusive are left out. Where a call stands in place of a potency, no number is given. The source holds several records for some structures; these can differ, active in one and inactive in another. Calls of active or inactive are those of the source. Unless noted, the call rests on the fitted dose curve.

Key:
[1] = Nuclear factor erythroid 2-related factor 2/antioxidant responsive element (Nrf2/ARE) small molecule agonists: qHTS cell viability counter screen in human keratinocytes (AID 1919968; active means well fitted curve in the direction sought with a large enough effect in the repeat runs; an effect the other way counts as inactive or inconclusive; further: nearly all actives have a fitted effect of over 55% in size; further: potency means the concentration at half of the fitted maximal effect)
Procedure, shortened: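 In human HaCaT keratinocytes stably expressing an ARE-driven luciferase, compound exposure lasted 23 h at 37 C under 5% CO2. Viable cells are quantified with a protease-based fluorogenic reagent (CellTiter-Fluor) read 1 h after addition.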

[2] = target: Gonadotropin-releasing hormone receptor (Homo sapiens) (UniProt P30968); assay: Human gonadotropin-releasing hormone receptor (GnRHR) small molecule agonists, calcium flux assay in GnRHR-HEK293 cells (AID 1920063); further: nearly all actives have a fitted effect of over 35% in size
Procedure, shortened: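 Intracellular calcium rise is the read-out: engineered human GnRHR HEK293 cells, dye-loaded, are exposed to DMSO-dissolved compounds and fluorescence at Ex/Em 480/540 is tracked for 3 min.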

[3] = target: KiSS-1 receptor (Homo sapiens) (UniProt Q969F8); assay: Human kisspeptin (KISS1R) small molecule agonists, calcium flux assay in KISS1R-HEK293 cells (AID 1920064; active means well fitted curve in the direction sought with a large enough effect in the repeat runs; an effect the other way counts as inactive or inconclusive)
Procedure, shortened: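 Concentration-response testing used 15 concentrations in triplicate on human KISS1R-expressing HEK293 cells. Calcium-dependent fluorescence (Ex/Em 480/540) was followed kinetically for 3 min after compound transfer.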

[4] = G protein-coupled receptor (GPCR) small molecule agonists, calcium flux assay: HEK293 wild type cell line counter screen (AID 1920065); further: potency means the concentration at half of the fitted maximal effect
Procedure, shortened: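 Fluorescence intensity signals activation. After overnight (18 h) culture and a 1 h calcium dye load at 37 C, compounds are added by pin tool and the plate read at 480/540 nm for 3 min in 1 s steps.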

[5] = p53 small molecule agonists, cell-based qHTS assay with human liver microsomes (AID 1963577)
Procedure, shortened: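 p53RE-bla reporter cells were pre-incubated 5 h at 37 C, then treated with compounds plus human liver microsomes (0.5 mg/mL final) and NADPH (0.5 mg/mL final) for 16 h at 37 C. Beta-lactamase activity was read by LiveBLAzer fluorescence after 2 h at room temperature.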

[6] = p53 small molecule agonists, cell-based qHTS assay with human liver microsomes: qHTS cell viability counter screen (AID 1963579); further: nearly all actives have a fitted effect of over 45% in size; further: potency means the concentration at half of the fitted maximal effect
Procedure, shortened: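 p53RE-bla cells (4,000/well) were pre-incubated 5 h at 37 C, then given compounds in DMSO plus human liver microsomes (0.5 mg/mL final) and NADPH (0.5 mg/mL final) for 16 h at 37 C. Viability was read by CellTiter-Glo luminescence.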

[7] = p53 small molecule agonists, cell-based qHTS assay with rat liver microsomes: qHTS cell viability counter screen (AID 1963580); further: nearly all actives have a fitted effect of over 45% in size; further: potency means the concentration at half of the fitted maximal effect
Procedure, shortened: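 After the beta-lactamase ratio was read, CellTiter-Glo was added to the same wells and luminescence measured at 30 min; cells had been treated 16 h at 37 C with compounds, rat liver microsomes and NADPH (0.5 mg/mL final each).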

[8] = p53 small molecule agonists, cell-based qHTS assay: qHTS cell viability counter screen (AID 1963581); further: nearly all actives have a fitted effect of over 45% in size
Procedure, shortened: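 Luminescence from CellTiter-Glo, reflecting ATP content, serves as the cytotoxicity measure; it is taken after the 2 h reporter substrate step in HCT-116 p53RE-bla cells dosed for 16 h at 37 C.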

[9] = p53 small molecule agonists, cell-based qHTS assay (AID 1963582; active means well fitted activation curve with a large enough effect in the signal ratio in the repeat runs, not every such curve was filed as active; the % refers to the signal ratio)
Procedure, shortened: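 After plating, p53RE-bla cells sat 5 h in the incubator; compounds or DMSO vehicle were pinned in; a 16 h incubation at 37 C followed; FRET substrate was added and, 2 h later at RT, fluorescence was measured.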

[10] = target: 5-hydroxytryptamine receptor 2A (Homo sapiens) (UniProt P28223); assay: 5-hydroxytryptamine receptor 2A (HTR2A) small molecule agonists, cell-based qHTS assay (AID 1963587); further: nearly all actives have a fitted effect of over 30% in size; further: potency means the concentration at half of the fitted maximal effect
Procedure, shortened: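 CHO cells stably expressing human HTR2A, plated 18 h, loaded with calcium dye 1 h at 37 C. Agonist mode: compounds added and intracellular calcium fluorescence recorded kinetically for 2 min at 1 sec intervals.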

[11] = target: Muscarinic acetylcholine receptor M1 (Homo sapiens) (UniProt P11229); assay: Cholinergic receptor muscarinic 1 (CHRM1) small molecule antagonists, cell-based qHTS assay (AID 1963588); further: nearly all actives have a fitted effect of over 40% in size
Procedure, shortened: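 Compounds were tested at 15 concentrations in three independent runs. Dye-loaded CHRM1-CHO cells were exposed 5 min at room temperature before stimulation by acetylcholine added at 50nM. Intracellular calcium was read kinetically on FDSS for 3 min.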

[12] = target: Muscarinic acetylcholine receptor M1 (Homo sapiens) (UniProt P11229); assay: Cholinergic receptor muscarinic 1 (CHRM1) small molecule agonists, cell-based qHTS assay (AID 1963589); further: nearly all actives have a fitted effect of over 35% in size
Procedure, shortened: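 Fluorescent calcium dye reports M1 activation in stably transfected CHO cells. Compounds, 15 concentrations, added after 1 h dye loading at 37 C; kinetic reading at 1 sec intervals.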

[13] = cAMP Responsive Elements (CRE) small molecule antagonists, cell-based qHTS assay (AID 1963591; active means well fitted inhibition curve with a large enough effect in the signal ratio in the repeat runs, not every such curve was filed as active; the % refers to the signal ratio)
Procedure, shortened: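 Stimulation used NKH477 at a final 0.25 uM for 3 h in compound-treated CRE-bla HEK293T cells, seeded 18 h beforehand. Reporter activity was measured with LiveBLAzer B/G FRET substrate after 2 h at room temperature.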

[14] = target: Beta-2 adrenergic receptor (Homo sapiens) (UniProt P07550); assay: Adrenergic beta2 receptor (ADRB2) small molecule antagonists, cell-based qHTS assay (AID 1963592); further: series mostly up to about 92 µM; nearly all actives have a fitted effect of over 50% in size
Procedure, shortened: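 Assay format: CHO-ADRB2 cells, 18-20hr seeding at 37C/5% CO2, then compound plus 1nM isoproterenol agonist mix for 0.5hr RT. Homogeneous time-resolved fluorescence cAMP detection after 1hr, expressed as 665/615 nm ratio.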

[15] = target: Beta-2 adrenergic receptor (Homo sapiens) (UniProt P07550); assay: Adrenergic beta2 receptor (ADRB2) small molecule agonists, cell-based qHTS assay (AID 1963593);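 further: CHO cells stably overexpressing human ADRB2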
Procedure, shortened: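 CHO cells stably over-expressing ADRB2 were plated overnight at 37C, then dosed with compounds plus a stimulation mix containing 100uM IBMX and 25uM Ro-20-1724 for 0.5hr at room temperature. cAMP was measured by HTRF competition, 1hr.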

[16] = target: D(2) dopamine receptor (Homo sapiens) (UniProt P14416); assay: Dopamine D2 receptor (DRD2) small molecule agonists, cell-based qHTS assay (AID 1963594); further: nearly all actives have a fitted effect of over 35% in size
Procedure, shortened: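 HEK293 cells stably expressing human DRD2, pre-treated with PDE inhibitor Ro20-1724 (0.1 mM final) and compound 10 min at room temperature, then stimulated with NKH477 (200nM […]) for 30 min. cAMP read by HTRF (665/620 nm).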

[17] = cAMP Responsive Elements (CRE) small molecule agonists, cell-based qHTS assay (AID 1963590)
Procedure, shortened: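 Compound exposure lasted 3 h at 37 C/5% CO2 in CRE-bla HEK 293T cells grown in assay medium with 10% dialyzed FBS and 25 mM HEPES. Reporter signal came from LiveBLAzer B/G FRET substrate, 2 h, room temperature.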

[18] = target: D(2) dopamine receptor (Homo sapiens) (UniProt P14416); assay: Dopamine D2 receptor (DRD2) small molecule antagonists, cell-based qHTS assay (AID 1963595; active means well fitted inhibition curve with a large enough effect in the signal ratio in the repeat runs, with a control signal flat; the % refers to the signal ratio; further: potency means the concentration at half of the fitted maximal effect)
Procedure, shortened: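 Cells were plated and grown for 24 h at 37 °C. Ro20-1724 (0.1 mM final) went in first, then compound for 10 min. NKH477 (200 nM) with quinpirole (12 nM) followed for 30 min at RT, then HTRF detection reagents for 1 h.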

[19] = target: 5-hydroxytryptamine receptor 2A (Homo sapiens) (UniProt P28223); assay: 5-hydroxytryptamine receptor 2A (HTR2A) small molecule antagonists, cell-based qHTS assay (AID 1963586); further: nearly all actives have a fitted effect of over 45% in size
Procedure, shortened: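 CHO cells stably expressing human HTR2A were plated for 18 h at 37 C, then loaded with calcium dye for 1 h. Compounds were preincubated 5 min at room temperature before DOI (4 nM solution) was added. Kinetic fluorescence was read for 3 min.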

[20] = p53 small molecule agonists, cell-based qHTS assay with rat liver microsomes (AID 1963578)
Procedure, shortened: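 p53RE-bla cells were exposed to compounds together with rat liver microsomes (0.5 mg/mL final) and NADPH (0.5 mg/mL final) for 16 h at 37 C, then read by LiveBLAzer beta-lactamase fluorescence after 2 h at room temperature.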

Gonadotropin-releasing hormone receptor (Homo sapiens), sequence (P30968 whole entry, looked up): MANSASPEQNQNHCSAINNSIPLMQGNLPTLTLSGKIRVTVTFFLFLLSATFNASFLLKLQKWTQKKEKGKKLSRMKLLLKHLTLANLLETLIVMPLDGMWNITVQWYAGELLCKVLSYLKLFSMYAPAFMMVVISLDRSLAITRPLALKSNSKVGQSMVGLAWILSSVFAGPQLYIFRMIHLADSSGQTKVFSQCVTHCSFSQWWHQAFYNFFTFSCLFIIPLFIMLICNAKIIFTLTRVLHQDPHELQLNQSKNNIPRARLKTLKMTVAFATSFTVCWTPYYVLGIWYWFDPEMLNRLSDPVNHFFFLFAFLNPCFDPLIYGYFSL
D(2) dopamine receptor (Homo sapiens), sequence (P14416 whole entry, looked up): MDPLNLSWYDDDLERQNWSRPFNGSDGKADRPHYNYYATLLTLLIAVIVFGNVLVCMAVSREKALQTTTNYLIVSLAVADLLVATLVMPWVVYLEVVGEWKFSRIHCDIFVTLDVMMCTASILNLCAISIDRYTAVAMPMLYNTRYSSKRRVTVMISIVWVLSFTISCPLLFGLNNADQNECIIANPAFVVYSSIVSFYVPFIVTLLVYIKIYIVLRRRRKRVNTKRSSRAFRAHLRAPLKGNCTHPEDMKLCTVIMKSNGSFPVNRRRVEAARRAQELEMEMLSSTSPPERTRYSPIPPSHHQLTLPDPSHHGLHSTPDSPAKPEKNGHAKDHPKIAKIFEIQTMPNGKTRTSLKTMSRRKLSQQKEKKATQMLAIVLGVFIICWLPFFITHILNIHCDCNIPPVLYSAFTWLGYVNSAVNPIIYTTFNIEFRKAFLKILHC
Beta-2 adrenergic receptor (Homo sapiens), sequence (P07550 whole entry, looked up): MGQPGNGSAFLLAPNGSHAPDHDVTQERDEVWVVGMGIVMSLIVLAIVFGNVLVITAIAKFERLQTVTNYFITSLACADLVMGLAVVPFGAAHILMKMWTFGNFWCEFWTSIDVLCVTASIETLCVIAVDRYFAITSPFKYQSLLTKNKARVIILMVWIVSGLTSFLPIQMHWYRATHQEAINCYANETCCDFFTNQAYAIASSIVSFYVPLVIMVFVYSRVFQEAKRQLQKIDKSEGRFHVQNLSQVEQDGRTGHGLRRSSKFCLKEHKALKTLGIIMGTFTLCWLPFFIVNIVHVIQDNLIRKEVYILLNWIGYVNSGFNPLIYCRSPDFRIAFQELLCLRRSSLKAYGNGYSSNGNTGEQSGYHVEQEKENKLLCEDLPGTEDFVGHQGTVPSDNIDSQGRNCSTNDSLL
5-hydroxytryptamine receptor 2A (Homo sapiens), sequence (P28223 whole entry, looked up): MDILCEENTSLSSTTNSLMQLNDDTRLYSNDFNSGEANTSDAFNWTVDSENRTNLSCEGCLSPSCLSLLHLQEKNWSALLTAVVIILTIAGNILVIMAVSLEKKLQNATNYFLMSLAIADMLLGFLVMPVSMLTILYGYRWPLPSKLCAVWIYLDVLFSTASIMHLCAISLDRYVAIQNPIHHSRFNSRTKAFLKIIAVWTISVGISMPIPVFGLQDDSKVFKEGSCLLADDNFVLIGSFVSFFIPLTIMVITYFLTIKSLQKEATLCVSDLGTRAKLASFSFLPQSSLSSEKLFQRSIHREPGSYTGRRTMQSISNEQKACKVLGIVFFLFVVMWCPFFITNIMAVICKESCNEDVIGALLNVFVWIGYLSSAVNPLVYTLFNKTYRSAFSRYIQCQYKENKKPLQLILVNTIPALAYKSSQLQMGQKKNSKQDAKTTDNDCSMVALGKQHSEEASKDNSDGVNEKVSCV
KiSS-1 receptor (Homo sapiens), sequence (Q969F8 whole entry, looked up): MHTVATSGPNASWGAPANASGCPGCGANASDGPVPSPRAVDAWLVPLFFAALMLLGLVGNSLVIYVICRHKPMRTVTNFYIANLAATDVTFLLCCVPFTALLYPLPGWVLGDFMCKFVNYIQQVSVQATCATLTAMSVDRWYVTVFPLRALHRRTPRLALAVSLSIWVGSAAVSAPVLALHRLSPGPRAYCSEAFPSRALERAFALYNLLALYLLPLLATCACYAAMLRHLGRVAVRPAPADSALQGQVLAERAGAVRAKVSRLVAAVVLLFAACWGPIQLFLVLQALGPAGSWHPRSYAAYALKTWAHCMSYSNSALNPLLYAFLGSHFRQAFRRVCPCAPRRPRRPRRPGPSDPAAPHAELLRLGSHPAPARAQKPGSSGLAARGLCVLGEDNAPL
Muscarinic acetylcholine receptor M1 (Homo sapiens), sequence (P11229 whole entry, looked up): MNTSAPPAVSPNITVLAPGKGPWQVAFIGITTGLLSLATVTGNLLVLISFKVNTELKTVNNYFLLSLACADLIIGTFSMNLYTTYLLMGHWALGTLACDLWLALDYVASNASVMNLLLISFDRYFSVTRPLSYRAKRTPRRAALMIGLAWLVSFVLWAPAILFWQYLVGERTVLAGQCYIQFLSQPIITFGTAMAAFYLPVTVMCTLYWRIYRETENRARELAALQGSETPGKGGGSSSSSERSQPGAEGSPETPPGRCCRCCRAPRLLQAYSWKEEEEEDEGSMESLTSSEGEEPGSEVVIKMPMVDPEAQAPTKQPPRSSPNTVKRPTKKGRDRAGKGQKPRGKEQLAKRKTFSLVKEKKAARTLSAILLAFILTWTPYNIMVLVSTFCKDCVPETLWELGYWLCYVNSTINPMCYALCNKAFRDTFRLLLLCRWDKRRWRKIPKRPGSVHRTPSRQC

Q: What does the source list for `C1=Cc2cccc3cccc1c23`?
A: Potency [1]: inactive; Potency [2]: inactive; Potency [3]: inactive; Potency [4]: inactive; Potency [5]: inactive; Potency [6]: inactive; Potency [7]: inactive; Potency [8]: inactive; Potency [9]: inactive; Potency [10]: inactive; Potency [11]: inactive; Potency [12]: inactive; Potency [13]: inactive; Potency [14]: inactive; Potency [15]: inactive; Potency [16]: inactive

Q: With `CNC(C)(C)Cc1ccccc1` as the compound, how does the Potency [1] read?
A: inactive

Q: And the Potency [2]?
A: inactive

Q: What about the Potency [3] of the same compound?
A: inactive

Q: What about the Potency [4] of the same compound?
A: inactive

Q: And the Potency [5]?
A: inactive

Q: What about the Potency [6] of the same compound?
A: inactive

Q: What about the Potency [7] of the same compound?
A: inactive

Q: What about the Potency [8] of the same compound?
A: inactive

Q: And the Potency [9]?
A: inactive

Q: And the Potency [10]?
A: inactive

Q: What about the Potency [12] of the same compound?
A: inactive

Q: What about the Potency [17] of the same compound?
A: inactive

Q: What about the Potency [14] of the same compound?
A: inactive

Q: What about the Potency [16] of the same compound?
A: inactive

Q: And the Potency [18]?
A: inactive

Q: With `c1ccc2c(c1)-c1cccc3cccc-2c13` as the compound, how does the Potency [1] read?
A: inactive

Q: What about the Potency [2] of the same compound?
A: inactive

Q: What about the Potency [3] of the same compound?
A: inactive

Q: What about the Potency [4] of the same compound?
A: inactive

Q: And the Potency [5]?
A: inactive

Q: And the Potency [6]?
A: inactive

Q: And the Potency [7]?
A: inactive

Q: And the Potency [8]?
A: inactive

Q: What about the Potency [9] of the same compound?
A: inactive

Q: And the Potency [19]?
A: inactive

Q: And the Potency [11]?
A: inactive

Q: What about the Potency [12] of the same compound?
A: inactive

Q: What about the Potency [17] of the same compound?
A: inactive

Q: What about the Potency [13] of the same compound?
A: inactive

Q: What about the Potency [14] of the same compound?
A: inactive

Q: And the Potency [16]?
A: inactive

Q: What about the Potency [18] of the same compound?
A: inactive

Q: Which results are given for `C=CCc1ccc(OC)cc1`?
A: Potency [1]: inactive; Potency [2]: inactive; Potency [3]: inactive; Potency [4]: inactive; Potency [6]: inactive; Potency [7]: inactive; Potency [8]: inactive; Potency [19]: inactive; Potency [10]: inactive; Potency [11]: inactive; Potency [12]: inactive; Potency [17]: inactive; Potency [13]: inactive; Potency [14]: inactive; Potency [16]: inactive

Q: What does the source list for `CNC(=O)O/N=C/C(C)(C)SC`?
A: Potency [1]: inactive; Potency [2]: inactive; Potency [3]: inactive; Potency [4]: inactive; Potency [6]: inactive; Potency [7]: inactive; Potency [8]: inactive; Potency [9]: inactive; Potency [19]: inactive; Potency [10]: inactive; Potency [11]: inactive; Potency [12]: inactive; Potency [17]: inactive; Potency [13]: inactive; Potency [14]: inactive; Potency [15]: inactive; Potency [18]: inactive

Q: Which Potency [1] does the source give for `O=P1(NCCCl)OCCCN1CCCl` (configuration not stated) here?
A: inactive

Q: What about the Potency [2] of the same compound?
A: inactive

Q: And the Potency [3]?
A: inactive

Q: What about the Potency [4] of the same compound?
A: inactive

Q: And the Potency [6]?
A: inactive

Q: And the Potency [7]?
A: inactive

Q: And the Potency [8]?
A: inactive

Q: And the Potency [17]?
A: inactive

Q: What about the Potency [13] of the same compound?
A: inactive

Q: What about the Potency [15] of the same compound?
A: inactive

Q: What about the Potency [16] of the same compound?
A: inactive

Q: What about the Potency [18] of the same compound?
A: inactive

Q: Which results are given for `CCCCCCn1cc[n+](C)c1`?
A: Potency [1]: inactive; Potency [2]: inactive; Potency [3]: inactive; Potency [4]: inactive; Potency [6]: inactive; Potency [7]: inactive; Potency [10]: inactive; Potency [11]: inactive; Potency [12]: inactive; Potency [17]: inactive; Potency [14]: inactive; Potency [15]: inactive

Q: Which Potency [2] does the source give for `C=C(Cl)CCl` here?
A: inactive

Q: What about the Potency [3] of the same compound?
A: inactive

Q: What about the Potency [4] of the same compound?
A: inactive

Q: What about the Potency [5] of the same compound?
A: inactive

Q: What about the Potency [20] of the same compound?
A: inactive

Q: What about the Potency [6] of the same compound?
A: inactive

Q: And the Potency [7]?
A: inactive

Q: And the Potency [8]?
A: inactive

Q: What about the Potency [9] of the same compound?
A: inactive

Q: What about the Potency [19] of the same compound?
A: inactive

Q: What about the Potency [10] of the same compound?
A: inactive

Q: What about the Potency [11] of the same compound?
A: inactive

Q: And the Potency [12]?
A: inactive

Q: And the Potency [17]?
A: inactive

Q: And the Potency [13]?
A: inactive

Q: And the Potency [14]?
A: inactive

Q: And the Potency [15]?
A: inactive

Q: And the Potency [16]?
A: inactive

Q: And the Potency [18]?
A: inactive

Q: For `CCCC[n+]1ccc(C)cc1`, which Potency [1] is on record?
A: inactive and 27.2 µM (active)

Q: What about the Potency [4] of the same compound?
A: inactive and 39 µM (active)

Q: What about the Potency [6] of the same compound?
A: inactive and 40.6 µM (active)

Q: What about the Potency [7] of the same compound?
A: inactive and 20.3 µM (active)

Q: What about the Potency [19] of the same compound?
A: inactive

Q: And the Potency [10]?
A: inactive and 43.4 µM (active) and 39 µM (active)

Q: What about the Potency [11] of the same compound?
A: inactive

Q: And the Potency [12]?
A: inactive

Q: And the Potency [17]?
A: inactive

Q: And the Potency [13]?
A: inactive

Q: What about the Potency [14] of the same compound?
A: inactive

Q: What about the Potency [15] of the same compound?
A: inactive

Q: What about the Potency [16] of the same compound?
A: inactive

Q: And the Potency [18]?
A: inactive and 60.8 µM (active)
